Compounds without any hit were thinned out: in the full panel of roughly 83,000, 20% have a hit.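 Method: cells in 96-well plates; compound added at one concentration; 48 h incubation; percent growth measured; values under 10 scored active.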 Activity calls are given as the source filed them.
system: UO-31 renal; experiment: NCI-60 one-dose screen, 48 h (100 = growth as untreated, 0 = no growth, -100 = all killed); details: 10 µM unless noted
Experimental: Growth inhibition of the UO-31 human tumor cell line is measured as a screen for anti-cancer activity. Cells are grown in 96 well plates and exposed to the test compound for 48 hours. Compounds are tested at a single concentration, which is 10^-5 M for most compounds. The reported endpoint is percent growth (GI% or GIPRCNT), where numbers from 0 - 100% represent growth inhibition, and numbers from -100% - 0 represent cell death. For example, a value of 40 represents 60% growth inhibition. A value of 0 means no net growth occurred over the course of the experiment. A value of -40 indicates 40% of cells at the beginning of the experiment died by the end of the experiment. A value of -100 means all cells are dead at the end of the experiment.
NCI-60 Human Tumor Cell Lines Screen was performed using the standard one-dose NCI protocol, which is described in more detail at https://dtp.cancer.gov/discovery_development/nci-60/default.htm.
Compounds with GIPRCNT values below 10 were considered active. Activity score was based on GIPRCNT using the following formula: […]
Score is 0 for GIPRCNT values of 100 or above, 50 for GIPRCNT values of 0, and 100 for GIPRCNT values of -100.

Structure (SMILES)	growth
O=C1c2cc3c(cc2-c2c1c1cc(F)c(F)cc1c(=O)n2C[C@H](O)CO)OCO3	-56.8% (active)
O=C(Cn1cc(CN2C(=O)c3ccccc3S2(=O)=O)nn1)Nc1ccc([N+](=O)[O-])cc1Cl	82.7% (inactive)
Cc1ccc(SCN2CCN(c3cccc(Cl)c3)CC2)cc1	86.6% (inactive)
O=C(NCc1cccc(C(F)(F)F)c1)[C@H](CCC(=O)N1CCN(C2CCCCC2)CC1)N1C(=O)[C@@H](N2C(=O)OC[C@@H]2c2ccccc2)[C@H]1/C(Cl)=C/c1ccccc1	27.5% (inactive)
COc1ccc2nc3cc(Cl)ccc3c(N3CCN(c4nccc(Nc5ccccc5)n4)CC3)c2c1	43.7% (inactive)
CCOC(=O)CC(C)=N	98.5% (inactive)
O=C(O)c1ccccc1Nc1cccc(S(F)(F)(F)(F)F)c1	85.6% (inactive)
CCN(CC)CCCNc1cc(OC)cc2nc3cc(Cl)ccc3nc12	-86.7% (active)
O=C1C(=O)N(CCCCn2cc(CO)nn2)c2ccccc21	87.7% (inactive)
C=C1CC[C@@H]2[C@](C)(COC(C)=O)[C@H](OC(C)=O)CC[C@@]2(C)[C@@H]1CC(NCc1ccc(F)cc1)C1=CCOC1=O (stereo not given in full)	31.3% (inactive)
COc1ccc2nc3cc(Cl)ccc3c(N3CCN(c4ccnc(N5CCOCC5)n4)CC3)c2c1	57.2% (inactive)
CCN1CCN(Cc2ccc(NC(=O)Nc3nc4ccc(Oc5ccnc(C(=O)NC)c5)cc4s3)cc2C(F)(F)F)CC1	-80.5% (active)
Oc1cccc(Nc2nccc(-c3ccc4ccccc4c3)n2)c1	34% (inactive)
CCOc1ccc(Nc2nc(-c3c(C)nc4ncccn34)cs2)cc1	33.9% (inactive)
Cc1nn(-c2ccccc2)c2nc(C)n(-c3ccc(Br)cc3)c(=O)c12	34.1% (inactive)
CC(=O)Nc1ccc2c(c1)c(NC(C)=O)nn2C(=O)Nc1ccc(Cc2ccccc2)cc1	68.2% (inactive)
CCCCCCCCCCCCCC(=O)C(C)N (stereo not given)	64.9% (inactive)
COc1ccc(Cl)cc1Nc1nc(C(F)(F)F)ccc1C(=O)N/N=C/c1cccnc1	41.5% (inactive)
Oc1ccccc1/C=N/Nc1ccc2ccccc2n1	16.4% (inactive)
CCN(CC)CC(C)Nc1ccc([N+](=O)[O-])c2sc3ccccc3c(=O)c12 (stereo not given)	0.595% (active)

Structure (SMILES)	growth
COc1ccc(/C=c2/c(=O)[nH]c3nc4sc(C)c(C)c4c(=O)n23)cc1	73% (inactive)
O=C(N/N=C/c1ccc(O)cc1O)c1cccnc1	22.2% (inactive)
CCOC(=O)/C=C/c1ccc(C(=O)OCC)[nH]1	72.1% (inactive)
CCN(CC)CCCCNc1ccc(NCCCCN(CC)CC)c2c1C(=O)c1ccccc1C2=O	62.3% (inactive)
COC1/C=C\OC2(C)Oc3c(C)c(O)c4c(O)c(c(CN(C)CCO)c(O)c4c3C2=O)NC(=O)/C(C)=C\C=C/C(C)C(O)C(C)C(O)C(C)C(OC(C)=O)C1C (stereo not given)	80.3% (inactive)
OCC1C2C=CC(C2)C1CO (stereo not given)	93.1% (inactive)
CCCCCn1cnc2c(=S)nc[nH]c21	99.1% (inactive)
Cn1c2ccccc2c2c3[nH]c(=O)[nH]c(=O)c3c3c4ccccc4n(C)c3c21	11.8% (inactive)
O=C1/C(=C/c2ccc(F)cc2)CN(C(=O)CCN2CCC(=NO)CC2)C/C1=C\c1ccc(F)cc1	-100% (active)
CC/C=C\C[C@H](O)C/C=C1/C(=O)C=C[C@@H]1C/C=C\CCCC(=O)OC(C)C	-72.6% (active)
COC1=CC(=O)C(OC)=C(OC)C1=O	104% (inactive)
CN(C)c1ccc(/C=C(\C#N)c2nc3ccccc3s2)cc1	90.7% (inactive)
Oc1ccc(Nc2nccc(-c3ccc4ccccc4c3)n2)cc1	29% (inactive)
CC[C@H](CO)Nc1nc(NCc2ccccc2)n2ncc(C(C)C)c2n1	10% (inactive)
CCCCNc1ccc2c3c1cccc3c(=O)n1c3ccccc3nc21	58.6% (inactive)
O=C(CNC1C2CC3CC(C2)CC1C3)Sc1nnc2sc3ccccc3n12 (stereo not given)	78.3% (inactive)
O=S(=O)(NCCCNc1cc(-c2cn(-c3ccccc3)nc2-c2ccccc2)ccn1)c1ccc(C(F)(F)F)cc1	40.4% (inactive)
COc1cc(C2C(C(=O)c3cccs3)=C(O)C(=O)N2CCN2CCOCC2)cc(OC)c1OC (stereo not given)	97.3% (inactive)
Nc1nc2c(c3ncccc13)C(c1ccc(Cl)c(Cl)c1)Cc1ncccc1-2 (stereo not given)	36.9% (inactive)
Cc1cc(Cl)ccc1Nc1nc(C(F)(F)F)ccc1C(=O)N/N=C/c1ccc(F)cc1	2.45% (active)

From PubChem BioAssay (NCI)
